VHR inh color: VHR1 (DUSP3) phosphatase inhibition; P51452; recombinant VHR phosphatase, colorimetric substrate read-out; inhibition, % at 20 µM; hit rate 0.7% among 50,000; AID 1992; in the data active = inhibition above about 60%
Target sequence (P51452 whole entry, looked up): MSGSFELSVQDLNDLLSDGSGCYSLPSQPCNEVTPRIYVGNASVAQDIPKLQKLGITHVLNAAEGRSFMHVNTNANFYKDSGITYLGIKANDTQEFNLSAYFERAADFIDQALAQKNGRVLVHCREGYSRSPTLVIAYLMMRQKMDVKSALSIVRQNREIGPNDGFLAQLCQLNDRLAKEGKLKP
Hits are given with their value. The full list was thinned out, with hits kept by preference.

What do the screens show for `N#C/C(=C\c1ccc(-c2ccc(Br)cc2)o1)C(N)=O`?
VHR inh color: inactive

Results for O=C(Nc1ccc(Br)cc1C(=O)O)c1cc([N+](=O)[O-])cc([N+](=O)[O-])c1 ?
VHR inh color: inactive

Results for O=C(Nc1nc(-c2ccc(F)cc2)cs1)c1cccs1 ?
VHR inh color: inactive

What do the screens show for `CSc1nc2ccc(NC(=O)CSc3nc4ccc([N+](=O)[O-])cc4s3)cc2s1`?
VHR inh color: inactive

What do the screens show for `CN(Cc1ccccc1)C(=O)COc1ccc(-c2ccccc2)cc1`?
VHR inh color: inactive

What do the screens show for `CCOC(=O)C1=C(C)N=c2s/c(=C\c3cccc([N+](=O)[O-])c3)c(=O)n2C1c1ccc(OC(C)=O)cc1` (stereo not drawn)?
VHR inh color: inactive

How did Cc1cc(/C=C2/NC(=S)NC2=O)c(C)n1-c1ccc(Br)cc1 do in these assays?
VHR inh color: inactive

What do the screens show for `CCC1CCc2c(sc(NC(=O)c3ccc(Br)o3)c2C(=O)OC)C1` (stereo not drawn)?
VHR inh color: inactive

What do the screens show for `CCC(=O)N1c2ccc3ccccc3c2C2C=CCC2C1c1ccc(F)cc1` (stereo not drawn)?
VHR inh color: inactive

What do the screens show for `Cc1n[nH]c(=S)n(/N=C/c2ccco2)c1=O`?
VHR inh color: inactive

What do the screens show for `C(=N\n1cnnc1)/c1cccc(OCCOc2ccccc2)c1`?
VHR inh color: inactive

Results for COc1ccc(/C=N/Nc2nc(-c3ccc(C)cc3)nc3ccccc23)c(OC)c1 ?
VHR inh color: inactive

How did COc1cccc(-c2cc(C(=O)Nc3ncccn3)c3ccccc3n2)c1 do in these assays?
VHR inh color: inactive

How did O=C(COc1ccc(Br)cc1)Nc1ccc(Nc2ccccc2)cc1 do in these assays?
VHR inh color: inactive

Results for COc1ccc(OC)c2c1C(=O)c1ccccc1C2=O ?
VHR inh color: 94.5

What do the screens show for `Cc1cccc(NC(=O)C2C(c3ccccc3)C2(Cl)Cl)c1C` (stereo not drawn)?
VHR inh color: inactive

What do the screens show for `O=C1NC(=S)N(c2ccc(F)cc2)C(=O)/C1=C/c1cc(Cl)c(O)c(Cl)c1`?
VHR inh color: 78

Results for CCc1ccc(-n2c(C)cc(/C=C3/NC(=S)NC3=O)c2C)cc1 ?
VHR inh color: inactive

What do the screens show for `COC(=O)C1=C(C)N(C)C(C)=C(C(=O)OC)C1c1cccc(F)c1`?
VHR inh color: inactive

How did CCCCOc1ccc(/C=C(/C#N)c2nc3ccc(C)cc3[nH]2)cc1OC do in these assays?
VHR inh color: inactive

Results for O=C(COc1ccc(Cl)cc1Cl)Oc1ccccc1 ?
VHR inh color: 84

What do the screens show for `COC(=O)c1ccc(-n2c(C)cc(/C=C3\NC(=S)NC3=O)c2C)cc1`?
VHR inh color: 110.8

Results for O=C1CCCC2=C1C(c1ccc(F)cc1)C1=C(CCCC1=O)O2 ?
VHR inh color: inactive

What do the screens show for `O=[N+]([O-])c1ccc(C2Nc3ccc([N+](=O)[O-])cc3C3C=CCC32)cc1` (stereo not drawn)?
VHR inh color: inactive

What do the screens show for `O=C1N=c2ccc(Cl)cc2=C1c1sc(=S)n(Cc2ccco2)c1O`?
VHR inh color: 67.7

How did CCCCc1c(C)nc(N/N=C/c2ccc(OC)cc2OC)[nH]c1=O do in these assays?
VHR inh color: inactive

What do the screens show for `COC(=O)C1=C(C)NC(=O)CC1c1ccc(F)c(Br)c1` (stereo not drawn)?
VHR inh color: inactive

What do the screens show for `COc1cccc(-c2cc(C(=O)Nc3nc4ccccc4s3)c3ccccc3n2)c1`?
VHR inh color: 67.9

What do the screens show for `CC(=O)Nc1ccccc1NC(=O)Cc1cccs1`?
VHR inh color: inactive

Results for O=C(COc1ccccc1)Nc1ccc(Br)c(Cl)c1 ?
VHR inh color: inactive

How did COC(=O)c1ccc(COc2cc3oc(=O)c4c(c3cc2Cl)CCC4)cc1 do in these assays?
VHR inh color: inactive

How did N/C(=N\OC(=O)c1ccc(Cl)c([N+](=O)[O-])c1)c1ccncc1 do in these assays?
VHR inh color: inactive

Results for CC(COc1ccccc1)NC(=O)c1nn2c(C(F)(F)F)cc(-c3ccccc3)nc2c1Br (stereo not drawn) ?
VHR inh color: inactive

High-throughput results deposited in PubChem BioAssay by Sanford-Burnham Center for Chemical Genomics.
